Test results from PubChem BioAssay AID588689 (Southern Research Specialized Biocontainment Screening …, 2011).
The whole screen tested about 340,000 compounds, of which about 1,000 (0.29%) were called active. Rule as the data show it: inconclusive = inhibition above about 29% without an active follow-up result; inactive = below that. These entries were drawn from the full list. Potency and affinity values are given separately.

Biological target: Genome polyprotein (Dengue virus type 2 (strain 16681-PDK53)) (UniProt P29991)
Experiment: flavivirus cap methylation enzyme inhibition – biochemical, confirmation dose response, primary screen (AID 588689)
Settings: Dengue-2 NS5 methyltransferase capping enzyme assay, at 25 µM, stronger effect = higher value
[1] = measured here: pilot screen replicate inhibition

| Structure (SMILES) | inhibition | inhibition [1] [%] |
| --- | --- | --- |
| CC1(C)CC(=O)C(C(c2cccnc2)C2C(=O)CC(C)(C)CC2=O)C(=O)C1 | 12.3% (inactive) | -0.765 |
| COC(=O)c1ccc(C(C2C(=O)CC(C)(C)CC2=O)C2C(=O)CC(C)(C)CC2=O)cc1 | -3.89% (inactive) | – |
| COC(=O)COc1ccc(NC(=O)C(c2ccccc2)c2ccccc2)cc1 | -6.79% (inactive) | – |
| CC1(C)CC(=O)C(C(c2ccc(F)cc2)C2C(=O)CC(C)(C)CC2=O)C(=O)C1 | -0.73% (inactive) | – |
| COc1ccc(C2=CC(=O)CC(C)(C)C2)cc1 | 2.79% (inactive) | – |
| COc1cccc(C(C2C(=O)CC(C)(C)CC2=O)C2C(=O)CC(C)(C)CC2=O)c1 | 23.1% (inactive) | – |
| CC(=O)N(C)N(C)c1cc(C)nc(N)n1 | 0.78% (inactive) | – |
| Nn1cnnc1N/N=C/c1ccc(F)cc1 | 0.39% (inactive) | – |
| COc1ccc(CNc2ccc(S(N)(=O)=O)cc2)c(OC)c1OC | -2.41% (inactive) | – |
| CCOc1ccc(NC(=O)N2CCCC2C(=O)NCC2CCCO2)cc1 (stereo not given) | -7.19% (inactive) | – |
| O=C1CCCc2oc3c(c21)CCCC3 | 0.9% (inactive) | – |
| COCCN1C(=O)C(=O)/C(=C(/O)c2ccc3c(c2)OCCO3)C1c1ccc(C(=O)OC)cc1 (stereo not given) | 0.56% (inactive) | – |
| COc1ccc(-c2csc(NC(=O)CSc3nc(C)cs3)n2)cc1 | -6.77% (inactive) | – |
| COc1ccc(-c2csc(NC(=O)CSc3n[nH]c(C)n3)n2)cc1 | -3.23% (inactive) | – |
| COc1ccccc1C(C)NCC(=O)NCc1ccc(C)cc1 (stereo not given) | -3.92% (inactive) | – |
| Cc1nnc(SCC(=O)Nc2nnc(SCc3cccc(Br)c3)s2)s1 | 0.64% (inactive) | – |
| CCCc1nc(SCC(=O)Nc2nc3c(s2)CCCC3)c2ccccc2n1 | 2.76% (inactive) | – |
| CN1C/C(=C/c2ccccc2[N+](=O)[O-])C(=O)/C(=C\c2ccccc2[N+](=O)[O-])C1 | 1.54% (inactive) | – |
| O=C1c2cccc([N+](=O)[O-])c2C(=O)N1c1ccccc1 | 0% (inactive) | – |
| COc1cc(/C=C2/C(=O)NN(c3ccc(C)c(Cl)c3)C2=O)cc([N+](=O)[O-])c1O | 69.8% (inactive) | – |

| Structure (SMILES) | inhibition | inhibition [1] [%] |
| --- | --- | --- |
| O=C1NN(c2ccccc2)C(=O)/C1=C\c1ccc2c(c1)OCO2 | 15.1% (inactive) | – |
| CCOc1ccc(N2C(=O)C(=O)/C(=C(/O)c3ccccc3)C2c2ccccc2[N+](=O)[O-])cc1 (stereo not given) | 13.8% (inactive) | – |
| CCOc1ccc(C(=O)N/N=C/c2ccccc2[N+](=O)[O-])cc1 | -7.26% (inactive) | – |
| COc1ccc(C(=Cc2ccccc2[N+](=O)[O-])C(=O)O)cc1 | -6.2% (inactive) | – |
| COc1ccc(N2C(=O)CSC2c2ccccc2[N+](=O)[O-])cc1 (stereo not given) | 0.75% (inactive) | – |
| CCc1noc(C)c1C(=O)NCCc1ccc(OC)c(OC)c1 | -2.74% (inactive) | – |
| CCOC(=O)C1C(C)=C(Nc2ccc(OC)cc2)C(=O)N1c1ccc(OC)cc1 (stereo not given) | -2.18% (inactive) | – |
| O=C(Cn1cc([N+](=O)[O-])cn1)NCc1ccccc1Cl | -6.16% (inactive) | – |
| Cc1c(C2(O)CCCCC2)[nH]c2ccc(C#N)cc12 | 1.37% (inactive) | – |
| O=C1NC(=O)C(=Cc2ccccc2[N+](=O)[O-])S1 | 13.1% (inactive) | – |
| O=C(O)/C=C\c1cc2c(cc1[N+](=O)[O-])OCO2 | 4.71% (inactive) | – |
| O=C1NC(=S)N/C1=C/c1cc2c(cc1[N+](=O)[O-])OCO2 | 6.53% (inactive) | – |
| CC1(C)OC(C)(C)/C(=C\c2ccccc2[N+](=O)[O-])C1=O | -3.9% (inactive) | – |
| CCOC(=O)N1CCC(NC(=O)CSCc2nc(-c3ccccc3Cl)oc2C)CC1 | -1.81% (inactive) | – |
| CCc1ccc(C)[n+](CC(=O)c2cccs2)c1 | -10.5% (inactive) | – |
| O=C(c1cccnc1)N1CCN(S(=O)(=O)c2cccc(Cl)c2)CC1 | 2.63% (inactive) | – |
| Cc1cccc(CCNS(=O)(=O)c2ccc3c(c2)NC(=O)CS3)c1 | -3.63% (inactive) | – |
| CSCCC(NC(N)=O)C(=O)Nc1ccc2ccccc2c1 (stereo not given) | 3.12% (inactive) | – |
| NC(=O)c1ccc(NC(=O)CNc2cc(S(=O)(=O)N3CCOCC3)ccc2N2CCCC2)cc1 | -2.57% (inactive) | – |
| CCN(CC)C(=O)c1ccccc1NC(=O)CN1C(=O)c2ccccc2S1(=O)=O | -2.2% (inactive) | – |

| Structure (SMILES) | inhibition | inhibition [1] [%] |
| --- | --- | --- |
| O=C1/C(=C\c2cccc(O)c2)SC(=S)N1Cc1ccccc1 | -14.8% (inactive) | – |
| O=C(O)COc1cccc(/C=C2/SC(=S)N(Cc3ccccc3)C2=O)c1 | 13.1% (inactive) | – |
| O=C(O)CN1C(=O)/C(=C\c2cccc(OC(=O)c3ccco3)c2)SC1=S | 2.44% (inactive) | – |
| O=C(CN1C(=O)/C(=C/c2cccc(Cl)c2)SC1=S)NC1C=CS(=O)(=O)C1 (stereo not given) | -2.72% (inactive) | – |
| CN1C(=O)/C(=C\c2cccc(OCc3ccccc3)c2)SC1=S | 5.28% (inactive) | – |
| CC(=O)NNC(=O)CN1C(=O)/C(=C/c2ccccc2)SC1=S | -2.32% (inactive) | – |
| COc1cccc(/C=C2/SC(=S)N(CC(=O)NNC(=O)c3ccccc3OC)C2=O)c1 | 4.13% (inactive) | – |
| COc1cccc(/C=C2/SC(=S)N(CC(=O)NNC(=O)c3ccccc3O)C2=O)c1 | 2.67% (inactive) | – |
| COc1ccccc1CC(=O)OCC(=O)N1CCN(c2ccc(F)cc2)CC1 | -10.1% (inactive) | – |
| Cc1[nH]c(C)c(S(=O)(=O)N2CCN(c3cccc(Cl)c3)CC2)c1C(=O)N1CCCCC1 | -6.81% (inactive) | – |
| CC(C)CCN(C(=O)C1CCCC1)c1c(N)n(Cc2ccccc2)c(=O)[nH]c1=O | 0.73% (inactive) | – |
| COCCn1c(C)cc(C(=O)CSc2nnnn2C2CCCC2)c1C | -0.76% (inactive) | – |
| CCOP(=O)(OCC)c1nc(/C=C/c2ccccc2)oc1NCc1ccc(OC)cc1 | -2.05% (inactive) | – |
| Cc1ccc(NS(=O)(=O)Cc2ccccc2)nc1 | -2.96% (inactive) | – |
| O=S(=O)(Cc1ccccc1)Nc1ccccc1 | 1.96% (inactive) | -2.12 |
| CNC(=O)NC(=S)NC(=O)c1ccccc1Cl | 2.96% (inactive) | – |
| Cc1ccc2c(c1)c(C1=NC(=S)NC1=O)c(O)n2C | -5.15% (inactive) | – |
| COc1cc2c3c(c1)c(C1=NC(=S)NC1=O)c(O)n3C(C)(C)C=C2C | 5.22% (inactive) | – |
